Shown is part of a subset that was picked to be rich in hits.
Pf Dd2 growth = qHTS Primary assay for Inhibitors of Plasmodium falciparum Dd2 growth in vitro; P. falciparum Dd2 growth, SYBR Green, 72 h; Potency, µM (doses to about 28.9 µM), for the others: at the highest dose activity, negative = inhibition, actives largely listed as inhibitors; hit rate 4.3% among 120,000; AID 1347417, 2020; active = well fitted inhibition curve with a large enough effect;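 note: plate controls were DMSO vehicle for no effect and reference drug for full effect; nearly all actives have a fitted effect of over 65% in size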
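Readout: SYBR Green fluorescence, 485 nm excitation, 535 nm emission, after ~16 h lysis at 37C. Before that, Dd2-infected red cells (2.5% hematocrit) grew 72 h with compound, 29 uM top final concentration.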
Numbers without * were called inactive; i = inactive; [ ] = dose if it differs, or a comment. Potency is the fitted concentration of half-maximal effect.

SMILES | Pf Dd2 growth
COC1CCOC2(CCN(C(=O)c3cc(C)nn3C)CC2)C1 (centres undefined) | 20%
O=C(CCNc1c(-c2cccc(F)c2)nc2cnccn12)N1CCCC1 | i
COc1cccc(N2CCN(C(=O)c3cccn3-c3nnc(N4CCCCC4)s3)CC2)c1 | i
CCC(=O)NCC1c2cc(OC)c(OC)cc2CCN1C(=O)Nc1ccccc1 (centres undefined) | -5%
O=C(O)C1CN(c2nccc(N3CCC(O)CC3)n2)CCN1 (centres undefined) | -10%
Clc1ccc(Nc2nc(-c3ccccc3)c3cc(Cl)ccc3n2)cc1 | i
O=C(c1ccccc1)N1CCC(Cc2nc(-c3ccncc3)n[nH]2)CC1 | 1.3µM*
Cc1ccc(C2Cn3nnc(C(=O)N4CCN(C(=O)c5ccc(F)cc5)CC4)c3CO2)cc1 (centres undefined) | 0%
COc1coc(CN2CCCC(CCc3ccccc3F)C2)cc1=O (centres undefined) | i
CN1CCCCCCN(S(C)(=O)=O)[C@H]2CCC[C@H]2C1=O | 12%
CNc1ccc(-c2noc([C@@H]3CCCN3Cc3cccnc3)n2)cn1 | i
CN(Cc1ccccc1)Cc1nc2c(n1Cc1ccccc1)C(=O)N(Cc1ccccc1C#N)CCN2 | 10µM*
O=C(C1CCC(Cn2c(=O)c3sccc3n(Cc3cccc(F)c3)c2=O)CC1)N1CCCCC1 (centres undefined) | 8.9µM*
Fc1ccc(-c2ccc(CNCCSc3nnnn3-c3ccccc3)o2)cc1Cl | 46%
O=C(NC1CCc2n[nH]c(=O)n2CC1)c1ccoc1 (centres undefined) | 24%
Cc1ccc(CN(Cc2ccco2)C(=O)COc2ccccc2C)cc1 | i
COCc1nc(C2CC(=O)N(C3CCCCC3)C2)no1 (centres undefined) | 13%
COc1ccc2c(c1)-c1nc(NC(=O)c3ccccc3F)sc1CC2 | -16%
COCCn1ncc(N2CCC(C(=O)Nc3ccc(F)cc3F)C2)cc1=O (centres undefined) | i
O=C1CC(c2ccccc2)N(C(=O)CNC(=O)C2CC2)CCCCCCN1 (centres undefined) | 22%
CC1CCC2(CC1)NC(=O)N(CC(=O)NC(C)c1ccccc1)C2=O (centres undefined) | -9%
Cc1cc(NC(=O)N2CCCC(Cn3cnc4cccnc43)C2)ccc1Br (centres undefined) | 8.9µM*
COCCn1ncc(N2CCC(C(=O)N(C)CC(=O)Nc3ccc(F)cc3)C2)cc1=O (centres undefined) | i
Cc1ccc(C)c(CN2CCC(CNC(=O)Cn3ncc4c([nH]c5ccccc54)c3=O)CC2)c1 | -19%
CN(C)c1ccc(CNC(=O)c2ccc3nc(Cc4ccccc4)oc3c2)cc1 | -26%
SMILES | Pf Dd2 growth
Fc1ccc(-c2noc(-c3nc(-c4ccncc4)no3)n2)cc1F | i
COC(=O)c1ccc2c(=O)n3nc(Nc4cc(OC)ccc4OC)sc3nc2c1 | 91%
CCCC1(CO)CCCN(CCc2cnn(C)c2)C1 (centres undefined) | -13%
COc1ccc(NC(=O)c2sc3nc4c(cc3c2N)CCCCCC4)cc1OC | 46%
COc1ccc(Nc2nc(-c3ccccc3F)nc3ccccc23)cc1OC | i
CC(C)N[C@H]1C[C@@H](Cc2cc(CN3CCOCC3)on2)C1(C)C | 23%[44.1 µM]
COc1ccccc1NC(=O)CN1CCN(CC(=O)Nc2ccc(F)c(F)c2)CC1 | -22%
Cc1ccc(S(=O)(=O)N2CCC(C(=O)Nc3ccc(Oc4ccccc4)cc3)CC2)cc1 | -1%
CCCCN1CC(c2nc3ccccc3n2CCCCOc2ccccc2C)CC1=O (centres undefined) | 10µM*
Cc1cn2nc(C(=O)NCc3ccccc3C)cc2c(=O)[nH]1 | 25%
Cc1noc(C)c1CN1CCCN(S(=O)(=O)c2ccccc2)CCC(=O)NCC1 | -2%
COCCNc1ncnc2c1CN(C1CNC1)C(=O)CN2C | 7%
O=C(C1CCCC1)N1CC2(CCN(CC3CCCCC3)C2)Cc2ccccc21 (centres undefined) | 11µM*
Cc1ccc(NC(=O)c2sc3nc(-c4ccc(F)cc4)ccc3c2N)cc1F | 0%
COc1cc(SC)ccc1C(=O)N[C@H]1CCN2C(=O)N(c3cccc(SC)c3)C(=O)[C@@H]2C1 | -20%
CC1(COc2ccccc2)COc2ccc(C(=O)NCc3cccc(F)c3)cc2N1 (centres undefined) | -14%[44.1 µM]
Cc1cnc(CC2CCCN(C(=O)CCc3c[nH]c4ccccc34)C2)n1C(C)C (centres undefined) | 4.5µM*
CC(=O)N1CCN(C[C@@H]2C=C(C)[C@H](Cc3nnc(-c4cncn4C)o3)C[C@H]2C(C)C)CC1 | -12%
CN1CCCn2nc(C(=O)NC34CC5CC(CC(C5)C3)C4)cc2C1 | -13%
CCOC(=O)c1c(NC(=O)c2ccc(S(=O)(=O)N(C)C3CCCCC3)cc2)sc2c1CCN(C(C)C)C2 | 11µM*
CCOc1ccccc1CN1CCn2c(nnc2[C@@H]2C[C@@H](O)CN2Cc2cccnc2)C1 | i
COC1CCC12CCN(C(=O)Nc1ccccc1F)CC2 (centres undefined) | -4%
Cc1noc(C)c1CC(=O)N1CCCC1c1nc(C2CCOCC2)no1 (centres undefined) | 33%
COc1ccc(C(=O)N2CCC(Cc3nc(-c4cnccn4)no3)CC2)cc1OC | i
Cc1cc(CNC(=O)C2(C(N)=O)CC2)c2[nH]c(-c3ccccc3)c(C)c2c1 | -23%
SMILES | Pf Dd2 growth
O=C(Cc1ccccc1C(F)(F)F)N1CCC2(CC1)[C@H](O)C[C@@H]2O | 7%
COc1ccc(CN2CC3(COCC2=O)CN(c2ccc(C(F)(F)F)cn2)C3)cc1F | i
COc1cccc(NC(=O)[C@@H]2C[C@@H](c3ccc(F)cc3)N(CCOc3ccccc3)C2)c1 | -10%[44.1 µM]
COc1ccc(OC)c([S+](=O)([O-])c2nnn3c2nc(NCc2ccncc2)c2ccccc23)c1 | -13%
CC(C)C1CN(C(=O)c2ccc(F)cn2)CCC(=O)N1Cc1ccc(F)cc1 (centres undefined) | 10%
CCOC(=O)c1c(C)oc2nc(C)nc(NCC3CCN(Cc4cccc(C)c4)CC3)c12 | i[5.79 µM]
Cc1cc(OC2CN(Cc3ccnn3C)C2)ccc1F | i
C=CCN(C)C(=O)C[C@@H]1c2nc(NC(=O)COC)sc2C[C@@H]2[C@](C)(CO)[C@H](O)CC[C@]21C | -8%
CN(CCc1ccccn1)C(=O)C1CCCN(S(=O)(=O)c2ccccc2)CCC(=O)NCC1 (centres undefined) | 12%
COc1ccc(CN2CC(CNc3ccccc3)C3(C2)CN(c2ccccc2)C3)cc1O (centres undefined) | 3.5µM*
CCCn1ccc2oc(C)c(C(=O)N3CCN(c4ccc(F)cc4)CC3)c2c1=O | -13%
COCCN1C(=O)c2ccccc2C(C(=O)Nc2nnc(C3CC3)s2)C12CCCCC2 (centres undefined) | 7.9µM*
CCC1c2nccn2CCCN1C(=O)C1CCOCC1 (centres undefined) | -4%
COc1cccc(-c2ncc3c(n2)OCCN(Cc2ccc(F)cc2F)C3=O)c1F | 10µM*
CCn1nccc1C(=O)N1CCC2(CC1)C(OC)CN2c1cccc(F)c1 (centres undefined) | i
CCCOc1ccc(C(=O)Nc2sc3c(c2C(=O)OCC)CCCCC3)cc1 | i
Cc1c(C(C)NC(=O)CN2CCOC2=O)cnn1-c1ccc(F)cc1F (centres undefined) | 5%
Cc1cc(Nc2cccc(F)c2)n2nc(-c3ccco3)nc2n1 | -16%
